Records with an inconclusive call do not appear. Calls of active or inactive are those of the source. Cut-off read from the data, not from the text of the source, unless noted: active = plate-normalised HSF1 focus index below about 0.46; inactive = the rest.
Experiments:
[1] = liver-stage malaria parasite growth inhibition, primary screen, cell-based, HepG2, luciferase luminescence, HepG2 viability (AID 624349; in the data active = parasite load remaining mostly below about 12%, no sharp cut-off; inactive = mostly above about 10%;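 note: 100% = mean of DMSO negative control wells on the same plate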); conditions: P. berghei liver stage in HepG2, luciferase luminescence, concentration not given here; parasite load remaining: stronger effect = lower value; viability: measured here: HepG2 viability without parasites
[2] = test system: Aerobactin synthetase IucA (Klebsiella pneumoniae); test: IucA aerobactin synthetase inhibitors, biochemical, Tocris library, absorbance (AID 1345561; call rule not given here;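 note: 100% = enzyme without compound and 0% = no enzyme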); conditions: purified IucA enzyme assay, absorbance (OD) read-out; stronger effect = lower value;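 tested at 8 µM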
[3] = growth inhibition of DIPG glioma cells, dose response, cell-based, JHH-DIPG-1, MIPE4.0, CellTiter-Glo, qHTS (AID 1347062; cut-off not given, nearly all actives have AC50 up to about 27 µM); conditions: JHH-DIPG-1 viability, CellTiter-Glo ATP luminescence
[4] = viability loss in pontine glioma line – cell-based, SU-DIPG-XXV, MIPE5.0, CellTiter-Glo, qHTS, dose response (AID 1347065; cut-off not given, nearly all actives have AC50 up to about 26 µM;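 note: cells exposed to compound for 48 hours before ATP readout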); conditions: CellTiter-Glo ATP luminescence
[5] = SU-DIPG-VI glioma cell viability, MIPE4.0 library, CellTiter-Glo luminescence, qHTS (AID 1347066; cut-off not given, nearly all actives have AC50 up to about 30 µM;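 note: cells exposed to compound for 48 hours before readout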); conditions: CellTiter-Glo ATP luminescence
[6] = sensitizers of A549 cells to miR-34 induction, primary screen, imaging, A549 dox-inducible miR-34, nuclei and caspase counts (AID 1347080;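 active = compounds whose cell count with miR-34 switched on is under 0.7 times the count with it off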); conditions: A549 miR-34 inducible, Hoechst nuclei count, 48 h
[7] = modifiers of HSF1 nuclear foci, imaging, Selleck Cancer Library (AID 1347162); conditions: human cells, at 10 µM; SSMD: measured here: HSF1 foci SSMD mean; cell count: measured here: cell number; plate-normalised HSF1 focus index: stronger effect = lower value
[8] = viability rescue of complex I mutant cybrids, primary screen, cell-based, galactose medium, ATP luminescence (AID 1645843;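 active = z-score of at least 1.8 in each of two replicates, scored against plate mean and spread of sample wells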;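 note: positive z means more ATP and so rescue of galactose-driven cybrid death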); conditions: complex I mutant cybrid cells, 72 h, stronger effect = higher value
[9] = growth inhibition of DIPG glioma cells, dose response, cell-based, SU-DIPG-XIII, MIPE4.0, CellTiter-Glo, qHTS (AID 1347061; cut-off not given, nearly all actives have AC50 up to about 37 µM;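 note: cells exposed to compound for 48 hours before readout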); conditions: SU-DIPG-XIII viability, CellTiter-Glo ATP luminescence
[10] = stronger effect = lower value, cell number ratio, induced over uninduced
[11] = measured here: relative caspase fold change +Dox/-Dox
[12] = measured here: total cells with miR-34 induction, stronger effect = lower value
[13] = measured here: total cells without miR-34 induction

Structure (SMILES)	parasite load remaining [1]	viability [1] [%]	remaining activity [2]	outcome [3]	AC50 [4]	outcome [5]	fold change [6, 10]	fold change [6, 11]	cell count [6, 12]	cell count [6, 13]	SSMD [7]	cell count [7]	plate-normalised HSF1 focus index [7]	z-score [8]	outcome [9]
Nc1nccc(-c2ccc3noc(-c4ccc(Cl)cc4)c3c2)n1	22.2% (inactive)	88.2	127% (inactive)	inactive	20.9 µM (active)	inactive	0.777 (inactive)	2.19	3770	4860	3.12	7060	1.19 (inactive)	-0.05 (inactive)	–
COc1ccc(-c2oc3cc(OC)ccc3c2C(=O)c2ccc(C#N)cc2)cc1	–	–	104% (inactive)	inactive	–	–	0.933 (inactive)	1.26	7250	7780	3.38	6920	1.2 (inactive)	0.755 (inactive)	inactive
